# Test results: PubChem BioAssay (NCI)
# The panel holds about 83,000 compounds, 20% with a hit somewhere; the sample as a whole holds those more often.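 For each line, cells grew in 96-well plates with the test compound present at a single concentration for 48 hours.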 A number with no mark means an inactive call. The source made the active and inactive calls. How the source made its calls: active means growth percent below 10; inactive means the rest.
# What was measured:
# Experiment in all cases: NCI-60 one-dose screen, 48 h (100 = growth as untreated, 0 = no growth, -100 = all killed)
# Settings in all cases: 10 µM unless noted
# NCI-H23 lung = tested on: NCI-H23 lung
# NCI-H226 lung = tested on: NCI-H226 lung
# NCI-H322M lung = tested on: NCI-H322M lung
# HOP-62 NSCLC = tested on: HOP-62 NSCLC
# NCI-H460 lung = tested on: NCI-H460 lung
# HOP-92 NSCLC = tested on: HOP-92 NSCLC
# NCI-H522 lung = tested on: NCI-H522 lung
# A549/ATCC NSCLC = tested on: A549/ATCC NSCLC
# 786-0 renal = tested on: 786-0 renal
# COLO 205 colon = tested on: COLO 205 colon
Structure (SMILES),growth (NCI-H23 lung),growth (NCI-H226 lung),growth (NCI-H322M lung) [%],growth (HOP-62 NSCLC),growth (NCI-H460 lung),growth (HOP-92 NSCLC),growth (NCI-H522 lung),growth (A549/ATCC NSCLC),growth (786-0 renal),growth (COLO 205 colon)
NS(=O)(=O)c1ccc(N=Nc2c(O)n(CC(=O)Nc3ccccc3Cl)c3ccccc23)cc1,30%,-1.16% (active),29.2,17.6%,14.5%,33.7%,51.8%,18.5%,11.9%,-19.1% (active)
COc1cc2oc(-c3cccc(C(=O)Nc4ccc(Cl)cc4)c3)cc(=O)c2c(OCCNC(=O)[C@@H](N)CCC(=O)O)c1OC,88.2%,86.6%,79.8,81.9%,63.2%,63%,82.8%,103%,60.6%,70.6%
COc1cc2c(c(OC)c1OC)C(=O)CC(c1cccc(NC(=O)[C@@H](N)CC(C)C)c1)O2 (stereo not given in full),102%,94.3%,111,99%,106%,80.2%,90%,93.1%,96.4%,118%
COc1ccc(/C=C2\C(=O)Nc3ccc(Cl)cc32)cc1OCc1ccccn1,31.6%,15.6%,56,14.6%,26.4%,-12.7% (active),81.1%,41%,-18.6% (active),77.8%
CC(=O)OC[C@@]1(C)C2CC[C@]3(C)C(CC=C4C5CC(C)(C)CC[C@]5(C(=O)Nc5ccc(F)cc5)CC[C@]43C)[C@@]2(C)C[C@@H](OC(C)=O)[C@@H]1OC(C)=O (stereo not given in full),45.6%,47.7%,60.3,41.3%,11.5%,54.2%,49.5%,40.6%,59%,43.1%
N#Cc1c(-c2ccc(Cl)cc2)nc2n[nH]c(-c3ccc(Cl)cc3)c2c1-c1cccs1,62.7%,54.1%,76.8,62.8%,51.1%,15.7%,54.4%,54.9%,67.5%,53.2%
NS(=O)(=O)c1ccc(-n2cc(-c3cccc(NC(=O)c4cc(N5CCOCC5)cc(C(F)(F)F)c4)c3)nn2)cc1,54.7%,26.2%,71.4,12.9%,64.3%,9.47% (active),38.2%,76.7%,44.9%,76.9%
CCOC(=O)COc1c(OC)c(OC)cc2oc(-c3cccc(C(=O)Nc4ccc(Cl)cc4)c3)cc(=O)c12,62.9%,76.2%,108,54.9%,83.5%,52.6%,46%,77%,49.5%,39.8%
COCOc1cc2oc(C(=O)N[C@@H](Cc3ccccc3)C(O)C(=O)NCc3ccccc3)c(C)c(=O)c2cc1OCOC (stereo not given in full),59.2%,-11.8% (active),97.7,71.9%,9.45% (active),14.4%,86.9%,58.9%,14.5%,109%
Cc1cc(=O)oc2cc(OCCCCOc3ccc(/C=C/C(=O)Nc4ccccc4N)cc3)ccc12,76%,47.9%,82.2,69.7%,45.2%,83%,35.7%,46.9%,49.5%,44.9%
O=C1/C(=C/C2=Cc3ccccc3OC2)SC(=S)N1c1ccccc1F,103%,101%,105,101%,121%,61.6%,92.6%,96.7%,87.4%,116%
CC1=C(C(=O)c2ccccc2)C(c2cccc3ccccc23)n2c(nc3ccccc32)N1 (stereo not given),56.5%,50%,87.5,40.4%,87%,60.4%,66.5%,40.8%,70.6%,65.3%
COc1ccc(-c2cc(C(=O)NCc3ccccc3)nn2-c2ccc(S(C)(=O)=O)cc2)cc1OC,105%,98.5%,122,99.7%,108%,73%,87.4%,93.8%,98.6%,116%
CCCCSc1nc(NCCc2c[nH]c3ccccc23)c(C#N)c(-c2ccc(F)cc2)n1,82.3%,72.5%,86.3,68.5%,25.7%,55.7%,69%,74.5%,71.8%,57.8%
S=C(Nc1ccccc1)Nc1ccc(OCc2nc3ccccc3[nH]2)cc1,37%,79.9%,63.6,43.6%,31.3%,74.8%,2.87% (active),31%,31.8%,32.9%
COc1ccc(C(=O)/C=C/c2cccnc2)cc1S(N)(=O)=O,22.3%,77.3%,52,27.5%,19.9%,56.5%,-67.8% (active),42.7%,50.4%,23.9%
COc1cc(CNC(=O)/C=C/c2ccc3c(c2)OCO3)ccc1OCc1cn(-c2cccc(C(F)(F)F)c2)nn1,1.63% (active),-44.8% (active),26.4,1.47% (active),29.2%,-37.5% (active),–,-3.39% (active),-44.7% (active),25.3%
COc1ccc(-c2nnc3ccc(N/N=C/c4ccc(O)cc4)nn23)cc1,32.5%,77.5%,61.9,88.4%,44.3%,31.3%,–,58.5%,22.9%,56.5%
C=C1CC[C@@H]2[C@]3(C)COC(c4cn(-c5ccccc5)nc4-c4cccc([N+](=O)[O-])c4)O[C@@H]3CC[C@@]2(C)[C@@H]1C/C=C1/C(=O)OC[C@H]1O (stereo not given in full),-62.1% (active),-48.6% (active),90,10.8%,2.24% (active),-84.3% (active),-79.3% (active),30.7%,-35.8% (active),-64.2% (active)
Cc1ccc2c(N)c(C(=O)Nc3ccc(-c4ccccc4)cc3)sc2n1,42.2%,45.1%,73.8,63.5%,73%,27.1%,53.9%,81.5%,69.3%,90.9%
CN(C)c1ccnc(NCCCSC(c2ccccc2)(c2ccccc2)c2ccccc2)c1,62.7%,53%,61.5,74.3%,-19.2% (active),-2.94% (active),–,48.4%,8.23% (active),-74.6% (active)
Cc1cnc(C(=O)NNc2nc3cc(F)ccc3n3c(C(=O)N4CC5CC(C4)N5)ccc23)cn1,51.1%,12.5%,35.4,59.3%,9.91% (active),65.2%,57.8%,25.4%,-2.57% (active),10.5%
CN(C)CCOc1ccc(C(=O)C2[C@H](c3ccc(Cl)cc3)[C@@H](c3ccccc3)NC23C(=O)Nc2ccccc23)cc1 (stereo not given in full),79.6%,72%,82.5,84.2%,9.91% (active),21.4%,89.6%,48.1%,40.8%,-63.2% (active)
CC(C)Sc1nc(NCCc2c[nH]c3ccccc23)c(C#N)c(-c2ccc(F)cc2)n1,46.2%,54.5%,85.2,51.9%,5.26% (active),20.1%,–,51.4%,14.4%,28.9%
COc1ccc(C(=O)/C=C/c2cccc3ccccc23)cc1S(N)(=O)=O,-20.5% (active),32.7%,14.8,18.2%,2.2% (active),73%,–,7.01% (active),-29.8% (active),-78.6% (active)
O=C(COc1ccc(NC(=O)Nc2ccc(Cl)c(Cl)c2)cc1)N=Nc1c(O)[nH]c2ccccc12,-43.7% (active),-34.7% (active),28,-53.1% (active),-63.4% (active),-41% (active),-42.8% (active),-36.3% (active),-71.9% (active),-41.7% (active)
